Data: PubChem BioAssay AID485313 (National Center for Advancing Translational Sciences (NCATS), 2010)
Screen size: about 320,000 compounds; about 7,600 (2.4%) were called active. Another 3% or so got no clear call; they are omitted. This is one part of a sample in which actives are shown more often than they occur. A number with no mark means an inactive call. The call rests on the fitted dose curve; in most records, active means well fitted activation curve with a large enough effect; inconclusive means small, poorly fitted or top-dose-only effect; inactive means no such curve, though single readings can be large or run the other way.

Assay: qHTS Assay for NPC1 Promoter Activators; further: nearly all actives have a fitted effect of over 60% in size; on activation: % of control where 0% means no effect
Settings: Huh7 NPC1 promoter luciferase reporter, 24 h; series mostly up to 9.22 µM; activation: at the top concentration
Summary of the method: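 Luminescence read-out of NPC1 promoter-driven luciferase in stably transfected Huh7 cells; compounds delivered in DMSO and left 24 h at 37C, 5% CO2, qHTS titration format.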
Potency means the concentration at half of the fitted maximal effect.

Row | Compound | activation | Potency
1 | O=C(Nc1ccccn1)C1CCN(S(=O)(=O)c2ccc3c(c2)OCCO3)CC1 | 14.3% | –
2 | Cc1cc(O)cc(O)c1C(=O)Cc1cnn(-c2ccccc2)c1 | 5.07% | –
3 | N#CC(=C1CCCC1)c1nc(-c2ccc(Cl)cc2)cs1 | – | 2510 nM (active)
4 | CCN1C(=O)[C@@H]2[C@@H](c3ccc(-c4cccc(Cl)c4)cc3)N3CCC[C@@]3(C(=O)OC)[C@@H]2C1=O | -0.11% | –
5 | COc1ccc(CNC(=O)COC(=O)c2ccc(C)c(S(=O)(=O)N3CCOCC3)c2)cc1OC | -1.27% | –
6 | CCCCOC(=O)Nc1nnc(CC(=O)NCc2ccccc2)s1 | -2.1% | –
7 | O=C(Nc1cc(C(F)(F)F)ccc1Cl)C(=O)N1CCCCC1 | 2.14% | –
8 | O=C(CNC(=O)c1ccccc1F)c1ccc(Br)cc1 | – | 398 nM (active)
9 | O=c1ccc2c(-c3ccccc3S(=O)(=O)O)c3ccc(O)c(O)c3oc-2c1O | -7.8% | –
10 | COCc1nnc(NC(=O)c2ccc3c(c2)OCO3)s1 | – | 2820 nM (active)
11 | Cc1ccc(C(=O)O/N=C(\N)c2ccccn2)cc1Cl | – | 1580 nM (active)
12 | Cc1ccc(OCC(=O)Nc2ccc(-c3nc4ncccc4o3)cc2)cc1 | 23.3% | –
13 | CN(CCOc1ccccc1)C(=O)c1cc(-c2ccco2)nc2ccccc12 | 0.0692% | –
14 | CCOC(=O)c1ccc(NC(=O)C2CC(=O)N(c3ccc4c(c3)OCCO4)C2)cc1 (centres undefined) | 0.343% | –
15 | Cc1ccc(C(=O)Nc2ccc(C)c(S(=O)(=O)N(C)C)c2)s1 | – | 2820 nM (active)
16 | Cc1cc(C)cc(-c2nnc(SCC(=O)NC3CC3)o2)c1 | -3.48% | –
17 | O=C1Cc2cc(S(=O)(=O)Nc3cccc(F)c3)ccc2N1 | -2.73% | –
18 | C/C(=N\NC(=O)OC(C)(C)C)c1ccc[nH]1 | – | 2820 nM (active)
19 | O=C(NCCc1ccc(F)cc1)c1ccc(S(=O)(=O)N2CCCCC2)cc1 | -0.529% | –
20 | CN(Cc1cnccn1)C(=O)c1cc(COc2cccc(C(F)(F)F)c2)on1 | 20.7% | –
21 | CC(C)(C)n1ncc2c(=O)n(Cc3c(Cl)cccc3Br)cnc21 | -3.61% | –
22 | COCCn1c(C)cc(C2=NNC(=Nc3ccc(F)cc3)SC2)c1C | – | 2510 nM (active)
23 | CN(C)CCCN(C(=O)c1ccc(S(=O)(=O)N2CCCCCC2)cc1)c1nc2ccc(Br)cc2s1 | -4.3% | –
24 | COc1ccc(CNC(=O)COC(=O)c2c(C)nn(-c3ccccc3)c2C)cc1OC | -2.19% | –
25 | COCCn1c(=NC(=O)c2ccccc2[N+](=O)[O-])sc2cc(S(C)(=O)=O)ccc21 | 22.9% | –
26 | O=C(Cn1c2[n+](c3ccc(C(F)(F)F)cc31)CCCCC2)Nc1c(F)cccc1F | -5.85% | –
27 | Cc1ccnc(NC(=O)c2ccco2)n1 | 1.97% | –

Row | Compound | activation | Potency
28 | CC1CC1C(=O)OCC(=O)Nc1cccc(F)c1 (centres undefined) | -0.27% | –
29 | N#CC(=C1SC=CS1)c1nc(-c2ccccc2)cs1 | 18.5% | –
30 | COc1ccccc1N1CCN(/N=C\C(Br)=C\c2ccccc2)CC1 | 26.2% | –
31 | CC(OC(=O)CN1C(=O)c2ccccc2C1=O)C(=O)c1ccccc1 (centres undefined) | 0.525% | –
32 | O=C(O)c1cccc(S(=O)(=O)N2CC=C(c3ccccc3)CC2)c1 | -3.36% | –
33 | COc1ccccc1/C=C/C(=O)OCC(=O)NC1CCCCCC1 | -2.47% | –
34 | COc1ccc(S(=O)(=O)N2CCOCC2)cc1NC(=O)CC1CC2CCC1C2 (centres undefined) | -1.44% | –
35 | O=c1c(Cl)c(NC2CC2)cnn1-c1ccccc1 | 18.8% | –
36 | O=C(COC(=O)c1ccc(Oc2ccccc2)cc1)Nc1nnc(-c2ccccc2)o1 | 6.91% | –
37 | C/C(=N\Nc1nc2ccccc2[nH]1)c1cccs1 | – | 2000 nM (active)
38 | O=C(N/N=C/c1cccc(OCc2ccccc2)c1)c1ccc(Br)o1 | -0.559% | –
39 | COc1ccc(C(=O)O/N=C(\N)c2ccccn2)cc1[N+](=O)[O-] | – | 2510 nM (active)
40 | COc1ccc(S(=O)(=O)N2CCN(CC(=O)N3c4ccccc4CC3C)CC2)cc1OC (centres undefined) | -0.658% | –
41 | Cc1c(C(=O)NNC(=O)c2ccncc2)oc2ccccc12 | 9.11% | –
42 | C=CCN1C(=O)c2ccc(C(=O)N3CCC(C(=O)OCC)CC3)cc2C1=O | -3.88% | –
43 | CC(C)NC(=O)N1CCN(c2ccncc2S(=O)(=O)N2CCCCC2)CC1 | -6.15% | –
44 | COc1cc2ccccc2cc1C(=O)Nc1ccc(NC(=O)c2cccs2)cc1 | -3.43% | –
45 | O=S(=O)(NC1CCN(S(=O)(=O)c2ccc3c(c2)OCCO3)CC1)c1c(F)cccc1F | -2.67% | –
46 | COC(=O)C1=C(C)NC(=S)NC1c1ccc(OCC(=O)N2CC(C)OC(C)C2)c(OC)c1 (centres undefined) | -1.43% | –
47 | COCCN(Cc1ccccc1)C(=O)Cc1ccc(S(=O)(=O)N2CCOCC2)s1 | -0.21% | –
48 | N#Cc1c(NC(=O)CCCl)sc2c1CCCCC2 | -1.63% | –
49 | Cc1[nH]n(C)c(=O)c1C(=O)c1c(-c2c(Cl)cccc2Cl)noc1C | 10.9% | –
50 | C=CCn1c(SCC(=O)NC(=O)Cc2ccccc2)nc2ccccc2c1=O | 0.344% | –
51 | COCCNC(=O)c1ccc2nc(Cc3ccc(OC)c(OC)c3)oc2c1 | -30.7% | –
52 | CC1(C)NC(=O)N(CC(=O)N2CCN(S(=O)(=O)c3ccccc3F)CC2)C1=O | -4.7% | –
53 | O=C(CNc1ccccc1N1CCCC1=O)Nc1cc(Cl)ccc1-n1cncn1 | -0.612% | –
54 | CCc1ccc(NC2Nc3cc(C)nn3S2)cc1 (centres undefined) | – | 2820 nM (active)
